Screening data deposited in PubChem by National Center for Advancing Translational Sciences (NCATS).
Pf growth 96h = Primary qHTS for delayed death inhibitors of the malarial parasite plastid, 96 hour incubation. P. falciparum luciferase reporter growth, 96 h. actives 6.9% (n = 320,000). Potency, µM (top dose mostly 28.7 µM), for inactives: top-dose activity change, negative = inhibition, actives largely listed as inhibitors; active = well fitted inhibition curve with a large enough effect; inconclusive = small, poorly fitted or top-dose-only effect, or another doubt; inactive = no such curve, though single readings can be large or run the other way; also: % is scaled to controls: 0 for no effect and ±100 for the full control effect
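Two-generation exposure (96 h) targets delayed-death phenotype. Reporter parasites carrying integrated firefly luciferase, in red cells at 2% hematocrit and 0.05% parasitemia final, kept at 37 C, 5% CO2; luminescence loss indicates inhibition.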
RE007 growth inh = qHTS Assay for Inhibitors of the HIV-1 protein Vpr. S. pombe RE007 Vpr strain, BacTiter-Glo ATP luminescence, 24 h. Potency, µM (highest dose often 92.2 µM), inactives show at the highest dose activity change, negative = less growth, most hits filed as inhibitors. actives 0.21% (n = 360,000). AID 651644, 2012; active = well fitted falling curve with a large enough effect; inconclusive = small, poorly fitted or top-dose-only effect; inactive = no such curve, though single readings can be large or run the other way; also: % is scaled to controls: 0 for no effect and ±100 for the full control effect; nearly all actives have a fitted effect of over 50% in size
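Fission yeast RE007 carrying one integrated HIV-1 vpr copy, seeded at OD 0.01 in PMG+AL medium with 23 nL pinned compound. Grown 24 h at 30 degrees; viability read by BacTiter-Glo luminescence after 5 min.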
NS1 function inh = qHTS Assay for Inhibitors of Influenza NS1 Protein Function. Potency, µM (highest dose often 46.1 µM), without a hit: at the top dose activity, positive = more growth. actives 0.4% (n = 270,000); also: actives are rising curves; nearly all actives have a fitted effect of over 50% in size
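Growth recovery, yeast-based: influenza A NS1 expressed in S. cerevisiae causes slow growth, and suppressors are detected by OD600. The parent strain without NS1 is used as positive control.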
Pf growth 48h = Primary qHTS for delayed death inhibitors of the malarial parasite plastid, 48 hour incubation. P. falciparum luciferase growth in erythrocytes, 48 h. Potency, µM (top dose mostly 28.7 µM), inactives show top-dose activity change, negative = inhibition, hits mostly inhibitors. actives 5.9% (n = 310,000). AID 504832, 2011; active = well fitted inhibition curve with a large enough effect; inconclusive = small, poorly fitted or top-dose-only effect, or another doubt; inactive = no such curve, though single readings can be large or run the other way; also: % is scaled to controls: 0 for no effect and ±100 for the full control effect
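First compound was added to culture medium, then infected red cells at 0.1% parasitemia and 2% hematocrit (final). After incubation at 37 C under 5% CO2, luciferase detection reagent was dispensed and light output recorded.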
SARS PLP yeast = qHTS of Yeast-based Assay for SARS-CoV PLP. S. cerevisiae expressing SARS-CoV PLpro, growth rescue. Potency, µM (titrated, usually from 32.9 µM), for inactives: top-dose activity, positive = growth rescue, actives largely listed as activators. actives 0.19% (n = 330,000). AID 485353, 2010; also: 0% is about no effect; nearly all actives have a fitted effect of over 55% in size
* = called active by the depositor; [ ] = dose if it differs, or a comment. A selection: hits, their analogues and other compounds. The true share with any hit is near 9.5%. Unless noted, calls follow the shape of the full dose curve. Potency is read from the fitted curve at half-maximal effect.

O=C(Nc1nnc(CSCc2ccc(F)cc2)s1)c1ccc([N+](=O)[O-])cc1 was read as Pf growth 96h -9.8%, RE007 growth inh 1.6%, NS1 function inh -1.4%, Pf growth 48h 11.0% and SARS PLP yeast -9.0%.
`Cc1cc(/C=C(\C#N)C(=O)Nc2ccc(Cl)cc2)c(C)n1-c1ccc(N2CCOCC2)c([N+](=O)[O-])c1` gave Pf growth 96h 7.38µM*, RE007 growth inh 23.1%, NS1 function inh 16.1%, Pf growth 48h 11.7µM* and SARS PLP yeast 3.1%.
For COc1ccccc1C(=O)Nc1ccnn1C1CCN(Cc2cn(C)c3ccccc23)CC1 the results were Pf growth 96h -16.7%, RE007 growth inh -7.6%, NS1 function inh -6.3%, Pf growth 48h inconclusive and SARS PLP yeast -3.2%.
For CCCN1CCc2c(sc3nc(SCC)n(-c4ccccc4)c(=O)c23)C1 the results were Pf growth 96h 0.262µM*, RE007 growth inh -13.8%, NS1 function inh 3.2%, Pf growth 48h 1.31µM* and SARS PLP yeast 0.3%.
N#CC1=C(N)N2C(=C(C#N)C1c1cccc(Br)c1)Nc1ccccc12 (configuration not stated) was read as Pf growth 96h inconclusive, RE007 growth inh -27.4%, NS1 function inh 5.8%, Pf growth 48h 8.4% and SARS PLP yeast -2.1%.
CCOC(=O)c1c(NC(=O)CCl)sc(CN(C)C)c1-c1ccccc1 was read as Pf growth 96h inconclusive, RE007 growth inh 9.3%, Pf growth 48h 13.1µM* and SARS PLP yeast 2.0%.
For Cc1n[nH]c(=S)n1/N=C/c1cccc(OCc2ccccc2)c1 the results were Pf growth 96h 31.4%, RE007 growth inh -10.9%, NS1 function inh -0.9%, Pf growth 48h 2.62µM* and SARS PLP yeast -0.3%.
Screening Cc1occc1-c1nnc(SCC(=O)N2c3ccccc3CCc3ccccc32)n1C returned RE007 growth inh 4.3%, NS1 function inh -8.8%, Pf growth 48h 7.38µM* and SARS PLP yeast 2.6%.
`COc1cc2c(c(Br)c1N)-c1cc(Br)c(N)cc1C2=O` gave RE007 growth inh -11.8%.
`COc1ccccc1C(=O)NC(=O)COC(=O)c1nc(Cl)ccc1Cl` gave Pf growth 96h 1.4%, RE007 growth inh 14.5%, Pf growth 48h 8.4% and SARS PLP yeast -9.9%.
`Cc1ccccc1-c1cnc(C(O)c2ccc(F)c(F)c2)[nH]1` (configuration not stated) gave RE007 growth inh -13.5%[18.4 µM].
Screening CCCC(=O)N1CCC1(C)C(=O)Nc1ccc(OC)c(OC)c1 (configuration not stated) returned RE007 growth inh 0.4%.
Screening CCOc1ccc(CNCCCSc2ncccn2)cc1 returned Pf growth 96h 10.4µM*, RE007 growth inh 4.7%, NS1 function inh -3.0%, Pf growth 48h -14.9% and SARS PLP yeast -2.0%.
For COc1ccccc1/C=N/NC(=O)CC(=O)NCCc1ccccc1 the results were RE007 growth inh -1.7%.
`CC(=O)Nc1nc(-c2ccccc2)nc(C)c1C(C)=O` gave Pf growth 96h 1.85µM*, RE007 growth inh -26.5%, NS1 function inh inconclusive, Pf growth 48h 20.6% and SARS PLP yeast 2.6%.
`CCOC(=O)Cn1ncc2c3ccccc3n(CC(=O)OCC)c2c1=O` gave Pf growth 96h 0.0%, RE007 growth inh 19.3%, NS1 function inh -0.3% and SARS PLP yeast -0.1%.
`Clc1ccc(Nc2ccc(NCc3ccccc3)nn2)cc1` gave Pf growth 96h 1.85µM*, RE007 growth inh 13.4%, NS1 function inh -22.3%, Pf growth 48h 4.65µM* and SARS PLP yeast 11.5%.
For O=P(O)(O)CCP(=O)(c1ccccc1)c1ccccc1 the results were Pf growth 96h 1.65µM*, RE007 growth inh 1.1%, NS1 function inh 4.0%, Pf growth 48h -12.0% and SARS PLP yeast -0.3%.
Screening CCN(CC)S(=O)(=O)c1ccc(/C=C/C(=O)Nc2cccc(F)c2)cc1 returned Pf growth 96h 2.94µM*, RE007 growth inh 34.2%, NS1 function inh 1.6%, Pf growth 48h inconclusive and SARS PLP yeast 10.5%.
Screening Nc1cc(N)nc(SCCOc2ccccc2)n1 returned Pf growth 96h 160.6%, RE007 growth inh 1.4%, NS1 function inh -133.6%, Pf growth 48h 136.4% and SARS PLP yeast -33.6%.
`O=C(NC1CC1)c1ccc(N2CCCCC2)c([N+](=O)[O-])c1` gave Pf growth 96h 2.62µM*, RE007 growth inh 17.8%, NS1 function inh -51.0%, Pf growth 48h 8.28µM* and SARS PLP yeast -6.1%.
Screening O=C(N1CCN=C1SCc1cccnc1)C12CC3CC(CC(C3)C1)C2 returned Pf growth 96h -29.3%, RE007 growth inh -8.1%, NS1 function inh 9.9%, Pf growth 48h 14.7µM* and SARS PLP yeast 3.8%.
`Cc1cc(C)c(C#N)c(N2CCN(c3ccccc3F)CC2)n1` gave Pf growth 96h 11.7µM*, RE007 growth inh -16.2%, NS1 function inh -25.0%, Pf growth 48h 29.5% and SARS PLP yeast -0.6%.
O=C1OC(c2ccccc2)(c2ccc3cc(O)ccc3c2)c2ccccc21 (configuration not stated) was read as RE007 growth inh 2.8%.
For COc1ccc(NC(=O)c2ccccc2NC(=O)C2CCCCC2C(=O)O)cc1 (configuration not stated) the results were RE007 growth inh 9.6%.
`CCCn1c(=O)n(C)c(=O)c2c(SCC(=O)Nc3cc(C)on3)nc(C(C)(C)C)nc21` gave Pf growth 96h inconclusive, RE007 growth inh 21.8%, Pf growth 48h 10.4µM* and SARS PLP yeast -3.8%.
`CCc1ccc(NC(=O)CSc2n[nH]c(=O)n2C2CC2)cc1` gave Pf growth 96h 6.7%, RE007 growth inh 8.6%, Pf growth 48h -12.1% and SARS PLP yeast 0.1%.
CCC(c1nnnn1CCOC)N(Cc1cc2cc(C)c(C)cc2[nH]c1=O)CC1CCCO1 (configuration not stated) was read as Pf growth 96h 14.7µM*, RE007 growth inh 17.1%, NS1 function inh -9.6% and SARS PLP yeast -0.7%.
